Hits are enriched below; roughly 6.1% of the tested compounds scored in any of these assays.
ATXN viability: Viability Counterscreen for Primary qHTS for Inhibitors of ATXN expression. S2 cells (HEK-293 line with an ATXN2-luciferase reporter) viability, CellTiter-Fluor protease fluorescence, 24 h. 0.49% of 400,000 active. AID 651635, 2014. Potency, µM (top dose mostly 56.7 µM), hits mostly cytotoxic; further: nearly all actives have a fitted effect of over 40% in size
HepG2 viability: qHTS for Inhibitors of TGF-b: Cytotox Counterscreen; HepG2 CAGA-GFP viability, ATP luminescence, 18 h; Potency, µM (highest dose often 46.1 µM), for the others: top-dose activity change, negative = cytotoxicity, usual class: cytotoxic; 0.76% of 410,000 active; AID 588856, 2011
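CellTiter-Glo luminescence gave cytotoxicity after 18 hours at 37 degrees C. The cells were HepG2 CAGA-GFP in 1% FBS DMEM, stimulated with 500 pg/mL TGF-beta after compound addition. %Activity was normalised to no-cell wells (complete cell-killing) and DMSO (no toxicity), and curves were fitted and classified.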
TGFb SMAD3 inh: qHTS for Inhibitors of TGF-b; HepG2 CAGA-GFP TGF-b/SMAD3 reporter, GFP fluorescence, 18 h; TGF-beta stimulated, 500 pg/mL final; Potency, µM (doses to about 46.1 µM), for the others: at the top dose activity, negative = inhibition, actives largely listed as inhibitors; 1.2% of 410,000 active; further: on the % scale 0 is the no-effect control and ±100 the full control effect; nearly all actives have a fitted effect of over 65% in size
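HEPG2 CAGA-GFP reporter cells (1000/well, DMEM with 1% FBS) received compounds, then recombinant TGF-beta at 500 pg/mL final for 18 hours at 37 degrees C. Per-cell GFP summed per well was normalised to unstimulated and stimulated DMSO controls before curve fitting.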
ATXN2 expr inh: Primary qHTS for Inhibitors of ATXN expression | AID 1745845, 2022 | Potency, µM (series often up to 57 µM), for inactives: at the highest dose activity change, negative = inhibition, hits mostly inhibitors | HEK-293 ATXN2-luciferase reporter, luminescence, 24 h | 0.72% of 360,000 active; further: on the % scale 0 is the no-effect control and ±100 the full control effect; nearly all actives have a fitted effect of over 55% in size
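ATXN2-luciferase reporter cells (luciferase flanked by upstream and downstream ATXN2 gene portions) were treated 24 h at 37 °C with compounds at up to 57 uM. SteadyGlo luminescence gave expression; GF-AFC fluorescence gave viability.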
Gal4-VP16 FLuc: VP16 counterscreen qHTS for inhibitors of ROR gamma transcriptional activity | Drosophila S2 Gal4-VP16 UAS-luciferase, luminescence, 20 h | Potency, µM (titrated, usually from 53.6 µM), without a hit: at the highest dose activity, negative = inhibition, hits mostly inhibitors | 3.5% of 310,000 active | AID 2546, 2010;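 further: Gal4-VP16 expression switched on by copper sulfate through the metallothionein promoter; on the % scale 0 is the no-effect control and ±100 the full control effect; nearly all actives have a fitted effect of over 50% in size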
RORgamma inh: qHTS for inhibitors of ROR gamma transcriptional activity | Nuclear receptor ROR-gamma (Mus musculus), P51450 | Potency, µM (top dose mostly 53.6 µM), for the others: at the highest dose activity change, negative = inhibition, most hits filed as inhibitors | Drosophila S2 Gal4-RORgamma UAS-luciferase reporter, 20 h | 5.4% of 310,000 active; further: on the % scale 0 is the no-effect control and ±100 the full control effect; nearly all actives have a fitted effect of over 60% in size
Target sequence (P51450 whole entry, looked up, the tested form may be a part): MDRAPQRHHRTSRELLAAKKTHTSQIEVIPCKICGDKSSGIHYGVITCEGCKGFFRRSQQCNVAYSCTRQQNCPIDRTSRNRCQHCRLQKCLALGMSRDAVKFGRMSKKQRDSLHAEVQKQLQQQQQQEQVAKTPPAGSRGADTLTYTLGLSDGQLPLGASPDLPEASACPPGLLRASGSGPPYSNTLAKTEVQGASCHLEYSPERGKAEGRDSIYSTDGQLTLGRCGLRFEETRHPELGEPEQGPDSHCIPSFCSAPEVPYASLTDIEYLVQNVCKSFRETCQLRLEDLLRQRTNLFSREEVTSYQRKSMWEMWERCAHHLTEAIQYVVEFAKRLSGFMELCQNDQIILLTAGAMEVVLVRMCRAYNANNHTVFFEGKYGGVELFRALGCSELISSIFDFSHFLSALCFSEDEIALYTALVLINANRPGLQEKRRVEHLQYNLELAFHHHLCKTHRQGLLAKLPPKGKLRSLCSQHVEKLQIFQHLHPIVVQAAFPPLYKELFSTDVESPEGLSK
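In this cell-based reporter format, copper sulfate (700 uM final) drives Gal4–ROR gamma fusion expression from a metallothionein promoter in Drosophila Schneider cells; compounds preincubated 1 hr, reporter read after 20 hr at ambient temperature.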
Numbers without * were called inactive. The call rests on the fitted dose curve; in most records, active means well fitted curve in the direction sought with a large enough effect; inconclusive means small, poorly fitted or top-dose-only effect, or another doubt; inactive means no such curve, though single readings can be large; an effect the other way counts as inactive or inconclusive. Potency means the concentration at half of the fitted maximal effect.

What do the screens show for `Cc1nc(NC(=O)C(C)(C)C)sc1-c1nc(N)sc1-n1cc(-c2ccccc2)nn1`?
ATXN viability: inactive; ATXN2 expr inh: 4.8%

What do the screens show for `CCOC(=O)c1cc2c(C)n(-c3ccc(C)cc3)c(C)c2ccc1=O`?
ATXN viability: inactive; HepG2 viability: -26.3%; TGFb SMAD3 inh: inconclusive; ATXN2 expr inh: 0.4%; Gal4-VP16 FLuc: 10µM*; RORgamma inh: -41.0%

What do the screens show for `Cc1ccc(C)c2sc(N3CCN(C(=O)c4ccco4)CC3)nc12`?
ATXN viability: inactive; HepG2 viability: -51.6%; TGFb SMAD3 inh: 10µM*; ATXN2 expr inh: inconclusive

How did Cc1nnc(N/N=C/c2ccc(Br)cc2)n1N do in these assays?
ATXN viability: inactive; HepG2 viability: 15.8µM*; TGFb SMAD3 inh: inconclusive; ATXN2 expr inh: -28.6%; Gal4-VP16 FLuc: inconclusive; RORgamma inh: inconclusive

What do the screens show for `Cc1cc(Cl)ccc1OCC(=O)NNC(=O)c1cnccn1`?
ATXN viability: inconclusive; HepG2 viability: -5.7%; TGFb SMAD3 inh: -5.5%; ATXN2 expr inh: inconclusive; Gal4-VP16 FLuc: inconclusive; RORgamma inh: 7.08µM*

Results for CCc1cc2cc(OC)c(OC)cc2c(Cc2ccccc2)n1 ?
ATXN viability: inactive; ATXN2 expr inh: 21.5%

Results for CCc1ccc(/C=N/n2c(COc3ccccc3)n[nH]c2=S)cc1 ?
ATXN viability: inactive; HepG2 viability: -37.7%; TGFb SMAD3 inh: inconclusive; ATXN2 expr inh: -3.9%; Gal4-VP16 FLuc: inconclusive; RORgamma inh: 0.891µM*

Results for COc1cccc(-c2nnc(-c3ccc4ccccc4c3)o2)c1 ?
ATXN viability: inactive; HepG2 viability: 0.0%; TGFb SMAD3 inh: -5.2%; ATXN2 expr inh: 8.3%

What do the screens show for `COc1ccc(/C=C/C(=O)NC(=S)NNC(=O)c2ccco2)cc1OC`?
ATXN viability: inactive; HepG2 viability: -2.5%; TGFb SMAD3 inh: 2.4%; ATXN2 expr inh: 9.4%; Gal4-VP16 FLuc: -2.7%; RORgamma inh: -8.1%

What do the screens show for `CCCn1nnc(NC(=S)NC(=O)c2cccs2)n1`?
ATXN viability: inactive; HepG2 viability: -2.3%; TGFb SMAD3 inh: 7.8%; ATXN2 expr inh: 16.4%; Gal4-VP16 FLuc: 5.62µM*; RORgamma inh: 2µM*

What do the screens show for `O=C(C[N+]12CN3CN(CN(C3)C1)C2)c1ccc(I)cc1`?
HepG2 viability: -37.7%; TGFb SMAD3 inh: -24.6%

What do the screens show for `O=CN1CCCN(C(=O)c2cc(NC(=O)c3ccccc3)cc3ncn(C4CCCC4)c23)CC1`?
ATXN viability: inactive

Results for Cc1ccc(/C=N/NC(=O)c2ccc(C(=O)N/N=C/c3ccc(C)s3)o2)s1 ?
ATXN viability: inactive; HepG2 viability: -7.1%; TGFb SMAD3 inh: 2.7%; ATXN2 expr inh: -1.7%; Gal4-VP16 FLuc: -20.7%; RORgamma inh: 8.91µM*

Results for C=CCCC(=O)Nc1nc(C)c(-c2csc(Nc3cccc(OC)c3)n2)s1 ?
ATXN viability: inactive; HepG2 viability: -5.4%; TGFb SMAD3 inh: -28.1%; ATXN2 expr inh: -11.3%; Gal4-VP16 FLuc: inconclusive; RORgamma inh: inconclusive

How did C=CCN(CC=C)C(=S)NC(=O)c1ccc([N+](=O)[O-])cc1 do in these assays?
ATXN viability: inactive; HepG2 viability: -15.2%; TGFb SMAD3 inh: inconclusive; ATXN2 expr inh: -17.8%; Gal4-VP16 FLuc: 0.126µM*; RORgamma inh: 0.126µM*

What do the screens show for `O=C(CSC1=Nc2ccccc2N=C(c2ccc(F)cc2)C1)NCc1ccccc1`?
ATXN viability: inactive; HepG2 viability: -9.4%; TGFb SMAD3 inh: -16.0%; ATXN2 expr inh: 4.6%

Results for CN(c1ccccc1)c1ccc(/C=C/[N+](=O)[O-])cc1 ?
HepG2 viability: 7.94µM*; TGFb SMAD3 inh: inconclusive; ATXN2 expr inh: -1.6%; Gal4-VP16 FLuc: inconclusive; RORgamma inh: inconclusive

What do the screens show for `S=c1[nH]nc(COc2ccccc2)n1-c1ccc(Cl)cc1`?
ATXN viability: inconclusive; HepG2 viability: 3.9%; TGFb SMAD3 inh: -6.0%; ATXN2 expr inh: 16.0%

How did CCOc1ccc(N(C)S(=O)(=O)c2ccc3c(c2)CCCN3C(C)=O)cc1 do in these assays?
ATXN viability: inconclusive; HepG2 viability: -28.4%; TGFb SMAD3 inh: 0.3%; ATXN2 expr inh: -5.8%

Results for CCOC(=O)COc1c(Cl)cc(C2NC(=S)NC(c3ccccc3)=C2C(C)=O)cc1OCC (configuration not stated) ?
ATXN viability: inactive; HepG2 viability: -16.9%; TGFb SMAD3 inh: 0.9%; ATXN2 expr inh: -1.5%; Gal4-VP16 FLuc: 3.16µM*; RORgamma inh: 3.55µM*

Results for COc1cccc(C2=Nn3c(nnc3-c3ccc(OC)c(OC)c3)SC2)c1 ?
Gal4-VP16 FLuc: 0.3%; RORgamma inh: -40.0%

Results for [O-][n+]1onc2c1CCc1c-2nn(-c2ccccc2Cl)[n+]1[O-] ?
ATXN viability: inconclusive; HepG2 viability: -37.3%; TGFb SMAD3 inh: inconclusive; ATXN2 expr inh: 28.2µM*; Gal4-VP16 FLuc: 3.16µM*; RORgamma inh: 6.31µM*

How did O=C(CCCCN1CCCCC1)c1ccccc1 do in these assays?
ATXN viability: inactive; HepG2 viability: -19.9%; TGFb SMAD3 inh: 0.0%; ATXN2 expr inh: -0.6%

How did Cn1c(=O)c2cc(C(=O)N3CCN(c4ccc(Cl)cc4)CC3)sc2c2ccccc21 do in these assays?
ATXN viability: inactive; HepG2 viability: 2.7%; TGFb SMAD3 inh: 1.5%; ATXN2 expr inh: 5.6%

How did COC(=O)CC1(CC(N)=O)SCCS1 do in these assays?
ATXN viability: inactive; HepG2 viability: 14.1µM*; TGFb SMAD3 inh: inconclusive; ATXN2 expr inh: -8.8%

What do the screens show for `COc1ccc(C2c3cc(OC)c(OC)cc3Cc3c4cc(OC)c(OC)cc4cc[n+]32)cc1OC` (configuration not stated)?
Gal4-VP16 FLuc: 0.2%; RORgamma inh: 4.3%

How did CCCOc1ccc(CNC(=S)Nc2ccccc2)cc1Cl do in these assays?
ATXN viability: inactive; HepG2 viability: -20.1%; TGFb SMAD3 inh: 0.0%; ATXN2 expr inh: 0.0%; Gal4-VP16 FLuc: 7.08µM*; RORgamma inh: 5.01µM*

How did CCOC(=O)c1ccc(N2C(=O)c3n[nH]c(C)c3C2c2cccc(Br)c2)cc1 (configuration not stated) do in these assays?
HepG2 viability: -104.2%; TGFb SMAD3 inh: inconclusive

Source: PubChem BioAssay
